Hits are enriched below; roughly 11% of the tested compounds scored in any of these assays.
Pf growth 96h: inhibits malaria parasite growth, 96 h | P. falciparum luciferase reporter growth, 96 h | 320,000 tested, 6.9% active | Potency, µM (top dose mostly 28.7 µM), without a hit: at the top dose activity change, negative = inhibition, most hits filed as inhibitors | AID 504834
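Readout is luminescence from an integrated firefly luciferase in P. falciparum. Red cells, 2% hematocrit and 0.05% parasitemia final, were cultured with compound through two parasite generations (96 hours) at 37 C, 5% CO2.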
AMA1-RON2 inh: inhibitors of Plasmodium falciparum AMA1-RON2 interaction; 360,000 tested, 0.2% active; AlphaScreen AMA1-biotinylated RON2 peptide binding; Potency, µM (highest dose often 58.2 µM), for the others: top-dose activity change, negative = inhibition, most hits filed as inhibitors;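 also: 0% = vehicle wells and -100% = peptide control; nearly all actives have a fitted effect of over 45% in size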
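AMA1 (3D7) with his tag at 25 nM final met compounds first, then biotinylated RON2 peptide at 25 nM; detection used donor plus acceptor beads, 10 µg/mL apiece, read by AlphaScreen after 30 min at room temperature.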
Pf growth 48h: P. falciparum growth inhibition at 48 hours (one generation); P. falciparum luciferase growth in erythrocytes, 48 h; Potency, µM (highest dose often 28.7 µM), inactives show top-dose activity change, negative = inhibition, hits mostly inhibitors; 310,000 tested, 5.9% active; AID 504832
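Luciferase-expressing P. falciparum in infected erythrocytes (2% hematocrit, 0.1% parasitemia final) in RPMI 1640/0.5% Albumax were exposed to compound for 48 hours at 37 C, 5% CO2; growth read as luminescence.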
HCV inhibitor: HCV inhibition. Huh7.5.1 HCVcc-Cre infection, luciferase reporter, 44 h. Potency, µM (highest dose often 41.8 µM), inactives show at the top dose activity change, negative = inhibition, most hits filed as inhibitors. 340,000 tested, 3.4% active
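Antiviral activity was scored by luciferase reporter output from cells infected with HCVcc-Cre (~0.5 moi) in presence of compound, 44 h infection period, cells seeded 1,000/well 4 h prior.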
Numbers without * were called inactive; i = inactive; ? = inconclusive; . = no result shown; [ ] = dose if it differs, or a comment. Calls follow the shape of the dose curve; as a rule, active = well fitted curve in the direction sought with a large enough effect; inconclusive = small, poorly fitted or top-dose-only effect, or another doubt; inactive = no such curve, though single readings can be large; an effect the other way counts as inactive or inconclusive. Unless noted, % is scaled to controls: 0 for no effect and ±100 for the full control effect; potency is read from the fitted curve at half-maximal effect.

SMILES	Pf growth 96h	AMA1-RON2 inh	Pf growth 48h	HCV inhibitor
CCOC(=O)SC1=N/C(=C\c2ccc(N(C)C)cc2)C(=O)S1	10.9%[5.75 µM]	?	20.6%	4.7%
c1ccc(N/N=C(\Cc2nc3ccccc3[nH]2)c2ccccc2)cc1	?	75.9%	-85.9%	-8.7%
Cc1ccc(/C=C(\C#N)C(=O)Nc2c(C)cccc2C)s1	7.38µM*	-16.8%	.	-18.6%
CCOCCn1c(CN2CCN(c3ccc(F)cc3)CC2)nc2c1c(=O)n(C)c(=O)n2C	7.38µM*	4.8%	.	?
O=C(COC(=O)CNS(=O)(=O)/C=C/c1ccccc1)Nc1cccc2ccccc12	1.4%	6.3%	4.4%	9.9%
O=C(NC1CCCCC1)c1cccc(NC(=O)c2ccccc2Cl)c1	.	10.0%	.	.
O=C(Nc1ccccc1)c1ccccc1OCC(O)CN1C(=O)c2ccccc2S1(=O)=O (centres undefined)	13.8%	5.6%	-10.0%	5.5%
O=C(NCCc1ccccc1)c1ccc(CS(=O)(=O)c2ccc(Br)cc2)o1	4.15µM*	19.7%	-7.1%	28.7%
CCC(=O)N1CCN(c2ccnc3cc(Cl)ccc23)CC1	11.7µM*	-7.0%	13.1µM*	17.3%
NC(=O)c1c(NC(=O)COC(=O)c2ccc(S(=O)(=O)Nc3ccccc3)cc2)sc2c1CCCC2	-23.4%[5.75 µM]	32.8%	14.6%	?
O=C(Nc1ccc(-c2csc(Nc3ccc(Cl)cc3)n2)cc1)c1cccc(C(F)(F)F)c1	10.4µM*	-12.7%	?	11.2µM*
Cc1cccc2sc(NC(=O)C3CCN(C(=O)c4ccco4)CC3)nc12	14.7µM*	13.1%	-20.2%	11.2µM*
COc1cc(Cl)c(C)cc1NC(=O)CN(C)Cc1cccc(OC)c1OC	-36.7%	13.6%	?	10µM*
CCN1C[C@@H]2[C@@H]3C(=O)N(C)C(=O)[C@@H]3[C@](Cc3ccccc3)(C1=O)N2C(=O)c1ccc(Cl)c(Cl)c1	.	-2.5%	.	9.2%
CNc1nc(N)c([N+](=O)[O-])c(N2CCCCCC2)n1	17.0%	13.9%	28.6%	-15.5%
CCC(=O)N1CCc2cc(S(=O)(=O)NCCC(=O)N3CCN(c4cccc(C)c4)C(C)C3)ccc21 (centres undefined)	-27.2%	-0.2%	-14.5%	14.1µM*
Cc1ccc(C)c(S(=O)(=O)N2CCN(Cc3ccc(O)c4ncccc34)CC2)c1	4.15µM*	30.5%	-12.1%	?
CC(C)Cc1nc2ccccc2n1CCc1ccccc1	6.57µM*	2.5%	9.28µM*	5.6%
CCC(C)(C)NC(=O)CN(C(=O)CNS(=O)(=O)c1ccc(C)cc1)c1ccc2c(c1)OCCO2	.	-0.3%	6.57µM*	-2.0%
Cc1ccc(/C=C/C(=O)C2C(=O)c3ccccc3C2=O)cc1	?	7.3%	1.65µM*	?
COc1ccccc1CC1S/C(=N/N=C/c2ccco2)NC1=O (centres undefined)	25.6%	30.6%	-14.6%	19.0%
CCn1c(SCC(=O)Nc2oc(-c3ccccc3)c(-c3ccccc3)c2C#N)nnc1-c1cc(OC)cc(OC)c1	31.6%	-4.9%	.	?
CN1CCN(S(=O)(=O)c2ccc(NC(=S)NC(=O)c3ccc(Cl)cc3)cc2)CC1	2.33µM*	41.3%	4.65µM*	?
COCCCNC(=O)C[C@@H]1C[C@@]2(C(=O)OC)CCCCC=C2N(Cc2ccco2)C1=O	.	12.2%	.	.
CCOC(=O)c1c(-c2ccccc2)oc2ccc(OC(C)=O)cc12	34.5%	28.2%	6.4%	11.2µM*
SMILES	Pf growth 96h	AMA1-RON2 inh	Pf growth 48h	HCV inhibitor
O=C(O)CCC(=O)Nc1ccc(Sc2ccc([N+](=O)[O-])cc2)cc1	-7.1%	-2.8%	9.3%	15.1%
Cc1noc(C)c1C(=O)N1CCN(c2ccc(OCc3ccccc3)cc2)CC1	-14.8%	3.2%	-13.1%	?
CCCCCCCCC(=O)NC(NC(=S)N1CCOCC1)C(Cl)(Cl)Cl (centres undefined)	?	-4.6%	?	?
COCCn1cnc2c1c(=O)n(CC(=O)OCC(=O)NCC(F)(F)F)c(=O)n2Cc1ccccc1	?	-17.9%	-6.6%	5.0%
N#CC1(c2ccccc2)CCC(=NO)CC1 (centres undefined)	1.85µM*	-7.4%	.	18.8%
CC1(C2CC2)NC(=O)N(CC(=O)Nc2ccc(F)cc2F)C1=O (centres undefined)	-20.3%	-5.6%	-19.1%	-17.6%
Cc1nc(NS(=O)(=O)c2ccc(N)cc2)nc(C)c1Br	3.5%	.	4.0%	.
C[C@@H](CN1C2=NC[C@H](Cc3ccccc3)N2C[C@H]1Cc1ccc(O)cc1)NC(=O)CCC1CCCCC1	14.7µM*	14.4%	?	7.6%
N#Cc1c(-c2ccccc2)ccn(Cc2cccc(Cl)c2)c1=O	13.1µM*	-5.5%	?	-20.5%
Cc1cc(NCCCOC(C)C)n2c(nc3ccccc32)c1C#N	-5.6%	-1.2%	5.22µM*	?
COc1cccc(/C=N/NC(=O)c2nc(-c3ccccc3)cc(-c3ccccc3)n2)c1	7.0%	-1.8%	10.4µM*	0.6%
COC(=O)[C@H](c1ccccc1Cl)N1CCc2sccc2C1	8.28µM*	7.6%	11.7µM*	-50.0%
COc1ccccc1Nc1nc(-c2cccc(N3C(=O)c4ccccc4C3=O)c2)cs1	14.7µM*	-13.1%[2.32 µM]	6.5%	0.8%
CCN(C(=S)NC(=O)C1CC1)c1ccccc1	50.1%	16.0%	1.2%	13.6%
Cc1nn(-c2ccccc2)c(Cl)c1C(=O)NC1CCCCC1	93.4%	-17.2%	-20.2%	-0.1%
O=C(NCc1ccccc1Cl)c1nnc(CS(=O)(=O)c2ccccc2)o1	18.8%	8.0%	5.22µM*	1.2%
Clc1ccc(OCc2nc(-c3ccncc3)no2)cc1	10.4µM*	-8.3%	.	?
COc1ccccc1CN(C)CC(=O)Nc1cccc2ccccc12	0.2%	12.7%	-7.1%	-0.9%
CCOC(=O)c1c(NC(=O)CSc2nnc(-c3cccc(C)c3)n2CC)sc(C(C)=O)c1C	-23.3%	-13.3%	11.3%	3.55µM*
CCOCCCn1c(SCC(=O)Nc2cccc(S(=O)(=O)NC3=NCCCCC3)c2)nc2ccccc2c1=O	-9.6%	4.2%	6.57µM*	-17.2%
C[C@@H](NC(=O)[C@@H]1CCCN1C(=O)[C@@H]1CCCN1C(=O)c1cccs1)c1ccccc1	.	-5.2%	.	.
CCOC(=O)C1CCN(C(=O)CNC(=O)Cn2c(C)cc3ccccc3c2=O)CC1	3.29µM*	-1.9%	3.0%	-1.1%
O=C(Nc1ccc(F)cc1)C(c1ccccc1)N1CCN(c2ccncc2)CC1 (centres undefined)	.	3.6%	.	.
CCC(C)c1ccc(NC(=O)c2c([N+](=O)[O-])cnn2CC)cc1 (centres undefined)	5.22µM*	-5.5%	-47.4%	-21.0%
